Assay [1] is described as follows: qHTS assay to test for compound auto fluorescence at 535 nm (green) in HEK293 cells (AID 720680). A general note: In qHTS, concentration-response curves come from the screen itself.
Assay [2] can be described thus: qHTS assay to test for compound auto fluorescence at 460 nm (blue) in HEK293 cell free culture (AID 720681). The gist of the method: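 Test compounds were pinned into cell-free culture medium (DMEM with 10% FBS) and fluorescence was read directly at Ex/Em 405/460 nm. Signals were expressed as fluorescence equivalents of triamterene, with DMSO vehicle as control.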

The nature of assay [3]: qHTS assay to test for compound auto fluorescence at 535 nm (green) in HEK293 cell free culture (AID 720682). In short, it runs like this: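 Green-label autofluorescence (485 nm excitation, 535 nm emission) measured on compound added to cell-free culture medium (DMEM, 10% FBS). Output is expressed relative to fluorescein.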
A short description of assay [4]: qHTS assay to test for compound auto fluorescence at 590 nm (red) in HEK293 cell free culture (AID 720683). The gist of the method: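 Tox21 10K library compounds were pinned into cell-free DMEM with 10% FBS and fluorescence was read at excitation 540 nm. Activity is expressed as Rose Bengal sodium equivalency.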
Assay [5] can be described thus: qHTS assay to test for compound auto fluorescence at 590 nm (red) in HepG2 cell free culture (AID 720684). The gist of the method: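 Red fluorescence (540 nm excitation, 590 nm emission) was measured after compound transfer into cell-free MEM supplemented with 10% FBS. Values are equivalencies against Rose Bengal sodium.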
The nature of assay [6]: qHTS assay to test for compound auto fluorescence at 460 nm (blue) in HepG2 cell free culture (AID 720685). In short, it runs like this: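 Compound (23 nL) or DMSO pinned into cell-free MEM with 10% FBS; blue fluorescence read at 405/460 nm excitation/emission, expressed as auto-fluorescence equivalency to triamterene.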
Assay [7] is described as follows: qHTS assay to test for compound auto fluorescence at 535 nm (green) in HepG2 cell free culture (AID 720686).
The nature of assay [8]: qHTS assay to test for compound auto fluorescence at 460 nm (blue) in HepG2 cells (AID 720687). The gist of the method: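 Cells (2,000/well in MEM with 10% FBS) attached overnight at 37 C, then were exposed to compound or DMSO for 1 hr at 37 C, 5% CO2. Fluorescence read at Ex/Em 405/460 nm, expressed as triamterene-equivalent signal.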
For assay [9], the target named is Glucocorticoid receptor (Homo sapiens) (UniProt P04150). The assay can be described thus: qHTS assay to identify small molecule agonists of the glucocorticoid receptor (GR) signaling pathway (AID 720691; active = well fitted activation curve with a large enough effect in the signal ratio in the repeat runs, not every such curve was filed as active; inconclusive = weak or mixed curves, or effect the other way; inactive = no such curve, though single readings can be large or run the other way; the % refers to the signal ratio; also: potency is read from the fitted curve at half-maximal effect). The gist of the method: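 GR-bla HeLa cells (beta-lactamase reporter under glucocorticoid response element) were plated 4 h at 37 C/5% CO2, given compounds in DMSO, and incubated 18 h at 37 C. LiveBLAzer B/G FRET substrate was added for 2 h at room temperature, then fluorescence intensity read.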

Assay [10] has the same target. The assay can be described thus: qHTS assay to identify small molecule antagonists of the glucocorticoid receptor (GR) signaling pathway (AID 720692; active = well fitted inhibition curve with a large enough effect in the signal ratio in the repeat runs, not every such curve was filed as active; inconclusive = weak or mixed curves, or effect the other way; inactive = no such curve, though single readings can be large or run the other way; the % refers to the signal ratio). In short, it runs like this: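 GR-bla HeLa cells (beta-lactamase reporter under glucocorticoid response element) were pre-plated 4 h at 37 C, treated with compounds plus 5 nM dexamethasone (final) for 18 h, then read by LiveBLAzer B/G FRET fluorescence after 2 h.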

Assay [11] can be described thus: qHTS assay to identify small molecule antagonists of the glucocorticoid receptor (GR) signaling pathway - cell viability counter screen (AID 720693). Also: nearly all actives have a fitted effect of over 55% in size.
A short description of assay [12]: qHTS assay for identifying genotoxic compounds that show differential cytotoxicity against isogenic chicken DT40 cell lines with known DNA damage response pathways - wild type cell line (AID 743012). Also: nearly all actives have a fitted effect of over 60% in size. Also: potency is read from the fitted curve at half-maximal effect. The gist of the method: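 Parental DNA repair-proficient DT40 cells, 300 per well, were pre-incubated ~0.5 h at 37 C/5% CO2, pin-dosed with compounds in DMSO, then incubated 40 h. Viability was read as CellTiter-Glo luminescence after 30 min at room temperature.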

Assay [13] in a line: qHTS assay for identifying genotoxic compounds that show differential cytotoxicity against isogenic chicken DT40 cell lines with known DNA damage response pathways - Rev3 mutant cell line (AID 743014). Also: nearly all actives have a fitted effect of over 55% in size. Also: potency is read from the fitted curve at half-maximal effect.
Assay [14] can be described thus: qHTS assay for identifying genotoxic compounds that show differential cytotoxicity against isogenic chicken DT40 cell lines with known DNA damage response pathways - Rad54/Ku70 mutant cell line (AID 743015). Also: nearly all actives have a fitted effect of over 60% in size. Also: potency is read from the fitted curve at half-maximal effect.
Assay [15] is described as follows: qHTS assay to identify small molecule antagonists of the androgen receptor (AR) signaling pathway - cell viability counter screen (AID 743033; also: nearly all actives have a fitted effect of over 45% in size).
Assay [16] has as its target Androgen receptor (Homo sapiens) (UniProt P10275). The assay can be described thus: qHTS assay to identify small molecule antagonists of the androgen receptor (AR) signaling pathway (AID 743035; active = well fitted inhibition curve with a large enough effect in the signal ratio in the repeat runs, not every such curve was filed as active; inconclusive = weak or mixed curves, or effect the other way; inactive = no such curve, though single readings can be large or run the other way; the % refers to the signal ratio; also: potency is read from the fitted curve at half-maximal effect). The gist of the method: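 HEK293 cells stably carrying a UAS-driven beta-lactamase reporter (AR-UAS-bla GripTite) were plated for 4 h at 37C, then given compound and the agonist R1881 and incubated 16 h. Reporter activity was read by LiveBLAzer B/G FRET fluorescence after 2 h at room temperature.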

Assay [17] has the same target. The assay can be described thus: qHTS assay to identify small molecule agonists of the androgen receptor (AR) signaling pathway (AID 743036; active = well fitted activation curve with a large enough effect in the signal ratio in the repeat runs, with a control signal flat, not every such curve was filed as active; inconclusive = weak or mixed curves, or effect the other way; inactive = no such curve, though single readings can be large or run the other way; the % refers to the signal ratio). In short, it runs like this: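 AR-UAS-bla HEK293 cells, plated 4 h before dosing, were treated with compound for 16 h at 37C. beta-Lactamase reporter read after 2 h with LiveBLAzer B/G FRET substrate at room temperature.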
The target is the same in assay [18]. The assay can be described thus: qHTS assay to identify small molecule agonists of the androgen receptor (AR) signaling pathway using the MDA cell line (AID 743040; also: nearly all actives have a fitted effect of over 20% in size; also: potency is read from the fitted curve at half-maximal effect). In short, it runs like this: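 MDA-kb2 breast carcinoma cells stably carrying an MMTV-driven luciferase reporter (AR- and GR-responsive) were seeded and held 5 h at 37C, 0% CO2, then exposed to compounds in DMSO for 16 h. Luminescence was read 30 min after ONE-Glo addition.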

The nature of assay [19]: qHTS assay to identify small molecule antagonists of the androgen receptor (AR) signaling pathway using the MDA cell line - cell viability counter screen (AID 743041; also: nearly all actives have a fitted effect of over 45% in size; also: potency is read from the fitted curve at half-maximal effect). The gist of the method: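 MDA-kb2 AR-luc human breast carcinoma cells (MMTV-luciferase, AR/GR responsive) were treated with compounds plus R1881 agonist for 16 h at 37 °C. Viability was read as CellTiter-Fluor fluorescence in the same wells as the reporter assay.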

For assay [20], the target named is Androgen receptor (Homo sapiens) (UniProt P10275). The assay can be described thus: qHTS assay to identify small molecule antagonists of the androgen receptor (AR) signaling pathway using the MDA cell line (AID 743042; also: nearly all actives have a fitted effect of over 55% in size; also: potency is read from the fitted curve at half-maximal effect). The gist of the method: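 MDA-kb2 cells (human breast carcinoma, stably carrying an MMTV-luciferase reporter responsive to AR and GR) were plated at 3,000 cells/well and preincubated 5 hr at 37C, then given compound plus R1881 agonist for 16 h. ONE-Glo luminescence was read.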

Several values for one entry are separate records, joined by “and”; a condition that tells them apart may be missing. Equal values may be shown once. A structure can be active in one record and inactive in another. Activity calls are given as the source filed them. Unless noted, calls follow the shape of the dose curve; as a rule, active = well fitted curve in the direction sought with a large enough effect in the repeat runs; inconclusive = weak or mixed curves; inactive = no such curve, though single readings can be large; an effect the other way counts as inactive or inconclusive.

Chain of Glucocorticoid receptor (Homo sapiens) (P04150 whole entry, looked up): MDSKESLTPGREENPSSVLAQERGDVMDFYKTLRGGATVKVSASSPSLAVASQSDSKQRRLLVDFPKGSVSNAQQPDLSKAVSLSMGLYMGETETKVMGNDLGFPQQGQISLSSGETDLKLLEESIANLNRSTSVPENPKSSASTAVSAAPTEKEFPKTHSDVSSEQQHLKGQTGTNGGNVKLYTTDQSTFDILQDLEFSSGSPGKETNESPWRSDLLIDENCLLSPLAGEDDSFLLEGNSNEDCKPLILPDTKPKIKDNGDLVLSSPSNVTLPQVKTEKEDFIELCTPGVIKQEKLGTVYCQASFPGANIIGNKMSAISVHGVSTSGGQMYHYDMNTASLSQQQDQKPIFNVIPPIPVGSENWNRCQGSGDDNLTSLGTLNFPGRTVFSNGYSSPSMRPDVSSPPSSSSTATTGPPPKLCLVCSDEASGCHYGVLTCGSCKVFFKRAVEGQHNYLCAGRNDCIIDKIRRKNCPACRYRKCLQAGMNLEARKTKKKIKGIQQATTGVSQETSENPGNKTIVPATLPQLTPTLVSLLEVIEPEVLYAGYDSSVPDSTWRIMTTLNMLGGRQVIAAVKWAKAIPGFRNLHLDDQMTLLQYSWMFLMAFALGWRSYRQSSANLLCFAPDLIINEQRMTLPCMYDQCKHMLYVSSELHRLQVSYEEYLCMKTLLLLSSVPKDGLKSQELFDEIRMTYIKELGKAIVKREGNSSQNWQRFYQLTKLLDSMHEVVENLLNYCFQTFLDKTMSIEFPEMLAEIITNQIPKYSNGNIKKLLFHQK
Chain of Androgen receptor (Homo sapiens) (P10275 whole entry, looked up): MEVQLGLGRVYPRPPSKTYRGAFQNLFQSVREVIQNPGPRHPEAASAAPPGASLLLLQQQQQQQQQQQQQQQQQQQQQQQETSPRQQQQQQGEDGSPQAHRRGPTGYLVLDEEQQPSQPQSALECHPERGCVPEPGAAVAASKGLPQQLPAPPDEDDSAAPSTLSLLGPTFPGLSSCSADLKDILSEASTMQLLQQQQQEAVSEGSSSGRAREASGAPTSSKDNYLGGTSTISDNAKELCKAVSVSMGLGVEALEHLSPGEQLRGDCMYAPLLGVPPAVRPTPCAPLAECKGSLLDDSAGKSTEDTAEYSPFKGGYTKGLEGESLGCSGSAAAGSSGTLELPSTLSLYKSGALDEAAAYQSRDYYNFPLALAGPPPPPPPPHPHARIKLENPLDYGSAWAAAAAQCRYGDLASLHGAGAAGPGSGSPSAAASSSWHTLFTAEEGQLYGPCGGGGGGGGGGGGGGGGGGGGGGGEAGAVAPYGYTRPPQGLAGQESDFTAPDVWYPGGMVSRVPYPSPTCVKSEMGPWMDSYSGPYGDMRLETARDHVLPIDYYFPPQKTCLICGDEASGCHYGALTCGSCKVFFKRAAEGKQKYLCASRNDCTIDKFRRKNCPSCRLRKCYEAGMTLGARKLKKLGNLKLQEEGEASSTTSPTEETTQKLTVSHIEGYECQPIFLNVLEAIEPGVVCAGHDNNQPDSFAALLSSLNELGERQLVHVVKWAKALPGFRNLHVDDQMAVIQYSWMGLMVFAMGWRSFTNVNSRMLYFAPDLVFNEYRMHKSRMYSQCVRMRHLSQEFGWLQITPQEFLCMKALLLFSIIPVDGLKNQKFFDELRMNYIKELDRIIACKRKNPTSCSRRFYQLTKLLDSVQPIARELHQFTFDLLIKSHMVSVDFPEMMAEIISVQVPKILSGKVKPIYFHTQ

Turning to `C=C1C[C@H]2[C@@H]3C=C(C)C4=CC(=O)CC[C@]4(C)[C@H]3CC[C@]2(C)[C@@]1(OC(C)=O)C(C)=O`, the Potency entry in assay [1], in assay [2], in [3], in [4], in assay [5] and in assay [6] was “inactive” throughout. In addition, the Potency result in [7], in assay [8], in [10], in assay [11], in assay [15] and in assay [19] was “inactive” each time. The Potency result in assay [20] was “inactive”. Moreover, the Potency in [9] was 120 nM [inconclusive] (active) and 14.1 nM (active); in assay [12] it was 7.5 µM (active) and 14 µM (active); in assay [13], 8.41 µM (active) and 14 µM (active); in [14] it was 10.6 µM (active) and 17.6 µM (active); in [16], 1.77 µM (active); in [18], 47.3 nM (active) and 27.9 nM (active). For the same compound, in assay [17], the compound was called inactive.

`C[C@]12C=CC(=O)C=C1CC[C@H]1[C@@H]3C[C@@H](O)[C@](O)(C(=O)CO)[C@@]3(C)C[C@H](O)[C@@]12F`: the Potency result in [1], in assay [2], in [3], in assay [4], in assay [5] and in [6] was “inactive” each time. Also, the Potency result in assay [7], in assay [8], in [11], in assay [15] and in assay [19] was “inactive” in each case. Besides, the Potency is 301 nM (active) and 61.6 nM (active) in assay [9]; 68.6 µM (active) in [12]; 8.63 µM (active) in [13].

Regarding `C=C[C@@]1(C)CC(=O)[C@]2(O)[C@@]3(C)[C@@H](O)CCC(C)(C)[C@@H]3[C@H](O)[C@H](OC(C)=O)[C@@]2(C)O1`, the Potency result in assay [1], in assay [2], in assay [3], in assay [4], in assay [5] and in assay [6] was “inactive” each time. Moreover, the Potency entry in assay [7], in assay [8], in [9] and in assay [11] was “inactive” in each case. In addition, the Potency in assay [12] was 26.6 µM (active) and 30.6 µM (active); in assay [13], “inactive and 48.6 µM (active)”; in assay [14], 23.7 µM (active) and 24.3 µM (active); in assay [19], 26.6 µM (active) and 38.6 µM (active).

In the case of `CCCCCCCCCCCCO`, the Potency entry in [1], in [2], in assay [3], in assay [4], in assay [5] and in assay [6] was “inactive” each time. The Potency entry in [7], in [8], in assay [11], in assay [12], in assay [13] and in assay [14] was “inactive” throughout. The Potency entry in assay [15] and in assay [19] was “inactive” throughout.

In the case of `CC(=O)[C@H]1CC[C@H]2[C@@H]3CC=C4C[C@@H](O)CC[C@]4(C)[C@H]3CC[C@]12C`, the Potency entry in assay [1], in assay [2], in [3], in assay [4], in [5] and in assay [6] was “inactive” in each case. Moreover, the Potency result in assay [7], in assay [8], in assay [11], in assay [12], in assay [14] and in assay [15] was “inactive” in each case. Also, the Potency entry in assay [19] was “inactive”. For the same compound, the Potency in assay [13] is 0.485 µM (active).

Consider `CC(=O)Oc1ccc(C(c2ccc(OC(C)=O)cc2)c2ccccn2)cc1`, for which the Potency result in assay [1], in assay [2], in assay [3], in assay [4], in [5] and in [6] was “inactive” each time. Moreover, the Potency entry in [7], in [8], in assay [11], in assay [15], in assay [16] and in assay [18] was “inactive” throughout. Besides, the Potency in [12] is 23.7 µM (active) and inactive; in assay [20], 0.765 µM (active). Further, the call in assay [17] was inactive.

Consider `COC(=O)C(C)Oc1ccc(Oc2ncc(C(F)(F)F)cc2Cl)cc1` (stereo unspecified), for which the Potency result in assay [1], in assay [2], in assay [3], in assay [4], in [5] and in [6] was “inactive” throughout. Further, the Potency result in assay [7], in assay [8], in [11], in assay [15] and in assay [19] was “inactive” throughout. In addition, in [13], the Potency was 54.5 µM (active).

With `CC(C)=CCO`, the Potency result in [1], in assay [2], in assay [3], in [4], in assay [5] and in assay [6] was “inactive” each time. Moreover, the Potency result in assay [7], in assay [8], in assay [11], in assay [12], in assay [13] and in assay [15] was “inactive” throughout. In addition, the Potency entry in assay [19] is “inactive”.

The values are drawn from PubChem BioAssay (Tox21).
